Experimental findings from PubChem BioAssay are described below.

Results filed as inconclusive are left out. Active and inactive are the calls of the source.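 The calls were made as follows, unless noted: active = response below a set limit, under 55% cells CD8-positive and vesicle-bound, and CD8 cells' 90th-percentile brightness under 279; inactive = the rest.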 Square brackets hold non-standard residues; d marks the D form. Peptide text beside a SMILES is read from it. ξ: configuration not given here. ξV = CC(C)C(N)C(=O)O

Assay [1] can be described thus: rapamycin-like changes in RPL19A-GFP expression – cell-based, S. cerevisiae, multiplex flow cytometry, primary screen (AID 1862; in the data active = percent of DMSO control GFP below about 86%;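 also: lower values mimic rapamycin by blocking the RPL19A rise seen in DMSO cells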). The conditions noted are these: S. cerevisiae RPL19A-GFP strain, flow cytometry fluorescence, 3 h; at 10 µM; stronger effect = lower value. In general terms: In flow cytometry, cells or beads pass a laser one at a time.
Assay [2] is described as follows: TOR pathway GLN3 branch reporter MEP2-GFP changes – S. cerevisiae, multiplex flow cytometry, primary screen (AID 1867;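 active = GFP response, as percent of the DMSO control, above the screen-wide mean plus 3 SD, about 139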;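 also: median GFP channel fluorescence of barcode-gated MEP2-GFP cells measured by flow cytometry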). The conditions noted are these: S. cerevisiae MEP2-GFP strain, 3 h, at 10 µM, stronger effect = higher value, 100% means same as DMSO wells.
Assay [3] can be described thus: TOR pathway RTG branch CIT2 reporter changes – S. cerevisiae, GFP fusion, multiplex flow cytometry, primary screen (AID 1870;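 active = percent response above a set limit, the screen-wide mean plus 3 SD, cut at about 130% in these data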;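 also: barcoded CIT2-GFP strain pooled with four other GFP strains with rapamycin as positive control; median GFP fluorescence per well over plate mean of DMSO wells so 100% = DMSO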). The conditions noted are these: S. cerevisiae CIT2-GFP expression, 3 h, at 10 µM, stronger effect = higher value.
A short description of assay [4]: TOR pathway LAP4-GFP level changes – S. cerevisiae, multiplex flow cytometry, primary screen (AID 1873;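 active = GFP signal, as percent of the solvent control, above the screen mean plus 3 SD, about 149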). The following applies: S. cerevisiae LAP4-GFP expression, 3 h, at 10 µM, stronger effect = higher value.
The nature of assay [5]: yeast AGP1-GFP level changes, GLN3 branch – cell-based, multiplex flow cytometry, S. cerevisiae, primary screen (AID 1887;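 active = GFP signal above the screen-wide mean plus 3 SD, that is over about 124.5% of the solvent control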;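 also: AGP1-GFP fusion strain of S. cerevisiae within a five-strain barcoded multiplex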). The following applies: 3 h, at 10 µM, stronger effect = higher value.
Assay [6] is described as follows: reduced mouse 2C T cell binding to pMHC/ICAM-1 vesicles – MLPCN validation set, flow cytometry, LFA-1/ICAM-1 modulator project, pilot screen (AID 2523).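 As to vesicle binding response: mean PE anti-B7-1 fluorescence of CD8+ cells relative to row control; 100% = QL9-loaded vesicles with DMSO vehicle in the same plate row.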 The following applies: 2C mouse CD8+ T cells, at 7 µM, stronger effect = lower value; double positive events: measured here: CD8+/vesicle+ event percentage.
The target in assay [7] is Integrin beta-1 (Homo sapiens) + Integrin alpha-4 (Homo sapiens) (UniProt P13612+P05556). The assay can be described thus: alpha4beta1 integrin LIBS antibody binding reduction – U937 cells, HUTS-21 mAb, flow cytometry, validation set, VLA-4 allosteric modulator project, pilot screen (AID 2674;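 active = inhibition above 50%, about 3 SD of the validation set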;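 also: antibody binding induced by the VLA-4 ligand LDV present at three times its Kd; 0% = LDV ligand with antibody and no compound and 100% = antibody without LDV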). The following applies: HUTS-21 LIBS mAb binding, at 6.7 µM, stronger effect = higher value, binding induced by LDV ligand.

Assay [8] can be described thus: calorie-restriction mimetic ROS inhibitors, yeast – validation compound set, pilot screen (AID 2706;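 active = superoxide response below 65% of plate, a cut near 3 SD across the whole screen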;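 also: yeast exposed to compound for one week at 30 degrees C before staining; 100% = mean of all compound wells on the same plate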). The following applies: S. cerevisiae aging, superoxide DHE fluorescence; at 10 µM; stronger effect = lower value.
Assay [9] has as its target Beta-adrenergic receptor kinase 1 (Homo sapiens) (UniProt P25098). The experiment in a line: GRK2 binders displacing RNA aptamer, biochemical, validation, human GRK2, bead flow cytometry (AID 488806;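 active = aptamer binding inhibition above 30%, about 3 SD of noise from non-fluorescent compounds; inactive = inhibition at or below 30%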). The following applies: bead-bound GRK2, FAM-aptamer displacement, at 10 µM, stronger effect = higher value.
The target in assay [10] is Beta-2 adrenergic receptor (Homo sapiens) (UniProt P07550). The assay can be described thus: agonist-induced loss of surface beta2AR – cell-based, FAP fluorogen, flow cytometry, validation set, pilot screen (AID 504459;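 active = percent response above 42, roughly 3 SD of non-fluorescent test compounds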;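 also: agonist-driven loss of surface beta2AR via internalization measured by FAP dye flow cytometry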). The conditions noted are these: Am2.2-beta2AR cells, at 10 µM, stronger effect = higher value.
For assay [11], the target named is AP-2 complex subunit beta (Homo sapiens) (UniProt P63010). The experiment in a line: beta-arrestin/AP2 interaction blockers – biochemical, validation set, GST-AP2 beads, flow cytometry, pilot screen (AID 504541;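 active = inhibition above 54%, about 3 SD of non-fluorescent compounds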;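 also: AP2 carries R879A mutation and is captured from E. coli lysate; bead-bound FITC arrestin peptide fluorescence measuring arrestin peptide binding to AP2; 0% = DMSO wells and 100% = excess unlabeled arrestin peptide control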). The conditions noted are these: FITC arrestin peptide, at 10 µM, stronger effect = higher value, AP2 beta2 appendage fragment, R879A mutant.
A short description of assay [12]: cytosolic pH regulators acting via V-ATPase – S. cerevisiae, pHLuorin, HTS validation (AID 504600; in the data active = response above about 15%;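 also: plate controls were DMSO for no effect and reference compound for full effect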). The conditions noted are these: V-ATPase proton transport, at 10 µM, stronger effect = higher value.
The subject of assay [13] is anti-desmoglein-3 scFv antibody binding to human DSG3. The experiment in a line: blockers of pathogenic pemphigus antibody–desmoglein-3 binding – biochemical, validation compound set, bead-based, flow cytometry, pilot screen (AID 588368;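 active = binding below the plate cutoff, the plate median minus 3 SD, with a reading above zero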;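 also: signal is the median channel fluorescence of bead-bound GFP antibody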). The following applies: Protein G beads, DSG3-Fc, scFv-GFP binding, at 10 µM, stronger effect = lower value.
Assay [14] in a line: Nile Red efflux blockade in pump-expressing yeast – validation compound set, multiplex, phenotypic, pilot screen (AID 588506;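 active = efflux inhibition above 0.42, the validation set average plus 4 SD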;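 also: Nile Red retained in cells so higher fluorescence means more efflux inhibition; 0 = negative control wells and 1 = enniatin B 25 µM full block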). The conditions noted are these: S. cerevisiae pump-expressing triplex, Nile Red efflux flow cytometry; at 10 µM; stronger effect = higher value; the pumps come from Candida albicans.
In assay [15] the target is ATP-binding cassette sub-family B member 6 (Homo sapiens) (UniProt Q9NP58). The experiment in a line: blockers of ABCB6-driven porphyrin uptake – K562-ABCB6 cells, flow cytometry, validation set, pilot screen (AID 588550;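 active = inhibition above the screen-wide mean plus 3 SD, about 51%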;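 also: 0% = DMSO wells and 100% = benzethonium chloride 70 µM positive control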). The conditions noted are these: K562-ABCB6 porphyrin accumulation, 1 h, at 10 µM, stronger effect = higher value.
Assay [16] can be described thus: AML differentiation inducers, ER-HoxA9 marrow cells – cell-based, GFP/MAC1 double positive, flow cytometry, validation set, primary screen (AID 588685;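 active = differentiation response of at least 50%, scaled between solvent and reference control, from cells with both markers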;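 also: compound exposure lasts four days before antibody staining and flow analysis; 0% = DMSO wells and 100% = 5 µM fulvestrant positive control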). The following applies: stronger effect = higher value, normalized: vehicle 0, fulvestrant 100.

Chain of AP-2 complex subunit beta (Homo sapiens) (P63010 whole entry, looked up, the tested form may be a part, one chain of several): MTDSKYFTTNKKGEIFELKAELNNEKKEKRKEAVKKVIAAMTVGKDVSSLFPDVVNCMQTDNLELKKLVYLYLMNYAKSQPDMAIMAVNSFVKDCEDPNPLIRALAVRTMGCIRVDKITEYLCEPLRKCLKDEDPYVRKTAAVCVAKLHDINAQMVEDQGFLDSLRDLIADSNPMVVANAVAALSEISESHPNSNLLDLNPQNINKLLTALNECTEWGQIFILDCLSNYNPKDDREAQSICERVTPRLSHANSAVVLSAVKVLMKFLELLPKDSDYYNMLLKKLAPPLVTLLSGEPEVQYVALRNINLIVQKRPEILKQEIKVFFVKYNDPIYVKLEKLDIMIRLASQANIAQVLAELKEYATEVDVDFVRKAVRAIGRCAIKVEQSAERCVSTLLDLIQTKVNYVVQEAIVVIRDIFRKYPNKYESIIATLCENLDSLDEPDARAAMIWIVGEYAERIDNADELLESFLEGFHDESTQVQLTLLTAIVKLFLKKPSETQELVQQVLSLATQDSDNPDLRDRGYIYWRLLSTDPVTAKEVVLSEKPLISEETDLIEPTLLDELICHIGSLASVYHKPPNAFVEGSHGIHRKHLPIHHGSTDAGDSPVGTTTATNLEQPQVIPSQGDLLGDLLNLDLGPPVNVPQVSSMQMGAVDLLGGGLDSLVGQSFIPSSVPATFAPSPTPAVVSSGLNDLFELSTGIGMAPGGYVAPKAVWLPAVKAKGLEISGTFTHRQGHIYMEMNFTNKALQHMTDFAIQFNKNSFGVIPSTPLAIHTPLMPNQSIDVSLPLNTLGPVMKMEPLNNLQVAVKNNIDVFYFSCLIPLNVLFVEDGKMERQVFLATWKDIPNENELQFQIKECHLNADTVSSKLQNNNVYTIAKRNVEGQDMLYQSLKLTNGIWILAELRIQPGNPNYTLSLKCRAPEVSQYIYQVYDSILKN
Chain of Integrin beta-1 (Homo sapiens) + Integrin alpha-4 (Homo sapiens) (P05556 whole entry, looked up): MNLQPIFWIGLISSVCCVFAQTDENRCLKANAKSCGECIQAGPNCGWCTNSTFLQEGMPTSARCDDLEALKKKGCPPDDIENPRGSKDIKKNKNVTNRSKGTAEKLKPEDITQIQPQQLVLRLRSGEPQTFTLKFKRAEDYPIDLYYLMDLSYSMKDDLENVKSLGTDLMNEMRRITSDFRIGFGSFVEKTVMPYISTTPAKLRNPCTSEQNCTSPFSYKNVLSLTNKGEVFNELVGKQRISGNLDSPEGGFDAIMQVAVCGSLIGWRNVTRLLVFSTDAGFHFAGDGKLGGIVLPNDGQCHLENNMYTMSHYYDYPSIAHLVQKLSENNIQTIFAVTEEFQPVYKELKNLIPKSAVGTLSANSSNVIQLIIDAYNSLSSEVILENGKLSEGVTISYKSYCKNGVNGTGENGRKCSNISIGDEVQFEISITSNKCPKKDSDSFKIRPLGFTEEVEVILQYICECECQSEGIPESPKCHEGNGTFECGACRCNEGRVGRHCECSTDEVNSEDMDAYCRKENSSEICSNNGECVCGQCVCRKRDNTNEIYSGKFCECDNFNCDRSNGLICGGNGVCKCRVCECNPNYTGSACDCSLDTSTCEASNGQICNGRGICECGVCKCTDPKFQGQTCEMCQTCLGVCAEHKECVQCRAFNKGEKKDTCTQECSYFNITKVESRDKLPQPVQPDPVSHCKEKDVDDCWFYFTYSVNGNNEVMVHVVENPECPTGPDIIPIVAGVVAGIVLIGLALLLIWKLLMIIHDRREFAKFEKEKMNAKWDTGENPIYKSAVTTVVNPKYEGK
Chain of Integrin beta-1 (Homo sapiens) + Integrin alpha-4 (Homo sapiens) (P13612 whole entry, looked up): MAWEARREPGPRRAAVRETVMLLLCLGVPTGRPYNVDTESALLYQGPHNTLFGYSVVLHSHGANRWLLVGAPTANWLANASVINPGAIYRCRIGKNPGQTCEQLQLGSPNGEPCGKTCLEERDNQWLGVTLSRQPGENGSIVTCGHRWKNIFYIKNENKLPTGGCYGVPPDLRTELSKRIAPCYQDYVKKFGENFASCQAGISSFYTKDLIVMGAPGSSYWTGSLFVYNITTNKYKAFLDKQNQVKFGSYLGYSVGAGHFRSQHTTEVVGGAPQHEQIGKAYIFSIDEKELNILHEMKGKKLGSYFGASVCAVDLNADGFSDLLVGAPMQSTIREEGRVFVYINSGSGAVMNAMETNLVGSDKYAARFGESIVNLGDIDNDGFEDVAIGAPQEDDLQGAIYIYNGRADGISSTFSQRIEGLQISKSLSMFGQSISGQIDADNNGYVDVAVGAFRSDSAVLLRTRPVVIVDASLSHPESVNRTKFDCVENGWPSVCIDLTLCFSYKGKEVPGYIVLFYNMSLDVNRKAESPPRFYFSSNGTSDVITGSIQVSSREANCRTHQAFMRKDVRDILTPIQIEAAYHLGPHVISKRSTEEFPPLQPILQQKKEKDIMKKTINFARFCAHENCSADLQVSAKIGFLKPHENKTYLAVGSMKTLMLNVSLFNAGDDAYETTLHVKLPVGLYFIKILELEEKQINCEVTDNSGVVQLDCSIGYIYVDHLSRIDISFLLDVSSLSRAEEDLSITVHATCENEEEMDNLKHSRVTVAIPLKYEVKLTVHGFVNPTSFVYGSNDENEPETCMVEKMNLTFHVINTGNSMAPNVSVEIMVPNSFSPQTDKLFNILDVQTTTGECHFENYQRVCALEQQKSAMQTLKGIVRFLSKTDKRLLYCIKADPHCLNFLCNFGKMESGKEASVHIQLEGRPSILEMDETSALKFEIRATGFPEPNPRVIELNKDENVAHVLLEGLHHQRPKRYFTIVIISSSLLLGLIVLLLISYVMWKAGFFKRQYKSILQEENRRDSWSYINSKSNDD
Chain of Beta-2 adrenergic receptor (Homo sapiens) (P07550 whole entry, looked up): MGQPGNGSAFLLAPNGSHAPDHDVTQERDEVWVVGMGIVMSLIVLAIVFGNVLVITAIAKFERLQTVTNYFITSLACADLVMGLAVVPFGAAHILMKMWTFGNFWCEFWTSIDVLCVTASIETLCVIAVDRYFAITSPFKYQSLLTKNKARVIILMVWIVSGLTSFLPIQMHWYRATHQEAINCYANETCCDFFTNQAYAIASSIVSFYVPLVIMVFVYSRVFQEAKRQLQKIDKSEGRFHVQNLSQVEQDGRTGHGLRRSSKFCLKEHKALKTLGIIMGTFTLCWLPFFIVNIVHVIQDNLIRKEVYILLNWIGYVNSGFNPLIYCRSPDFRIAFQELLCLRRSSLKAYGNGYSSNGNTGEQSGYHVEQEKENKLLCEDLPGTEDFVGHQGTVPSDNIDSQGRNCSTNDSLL
Chain of Beta-adrenergic receptor kinase 1 (Homo sapiens) (P25098 whole entry, looked up): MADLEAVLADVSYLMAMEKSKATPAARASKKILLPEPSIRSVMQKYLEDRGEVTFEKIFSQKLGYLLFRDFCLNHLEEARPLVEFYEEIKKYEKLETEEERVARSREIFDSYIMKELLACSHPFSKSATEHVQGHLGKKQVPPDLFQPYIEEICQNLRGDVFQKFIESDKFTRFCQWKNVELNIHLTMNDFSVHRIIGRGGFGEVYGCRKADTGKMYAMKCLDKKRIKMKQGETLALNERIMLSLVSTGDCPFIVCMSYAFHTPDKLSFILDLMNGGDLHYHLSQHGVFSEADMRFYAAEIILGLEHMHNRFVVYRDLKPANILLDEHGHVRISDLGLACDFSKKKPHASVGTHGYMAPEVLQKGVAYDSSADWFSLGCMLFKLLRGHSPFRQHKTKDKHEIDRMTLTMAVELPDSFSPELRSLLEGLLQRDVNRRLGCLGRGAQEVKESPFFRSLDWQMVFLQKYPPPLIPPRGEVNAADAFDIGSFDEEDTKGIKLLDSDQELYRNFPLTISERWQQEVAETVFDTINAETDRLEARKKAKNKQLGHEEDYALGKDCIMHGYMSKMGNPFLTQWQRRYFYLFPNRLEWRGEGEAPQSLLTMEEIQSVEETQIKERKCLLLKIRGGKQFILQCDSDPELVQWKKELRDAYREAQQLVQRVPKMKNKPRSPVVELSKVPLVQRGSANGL
Chain of ATP-binding cassette sub-family B member 6 (Homo sapiens) (Q9NP58 whole entry, looked up): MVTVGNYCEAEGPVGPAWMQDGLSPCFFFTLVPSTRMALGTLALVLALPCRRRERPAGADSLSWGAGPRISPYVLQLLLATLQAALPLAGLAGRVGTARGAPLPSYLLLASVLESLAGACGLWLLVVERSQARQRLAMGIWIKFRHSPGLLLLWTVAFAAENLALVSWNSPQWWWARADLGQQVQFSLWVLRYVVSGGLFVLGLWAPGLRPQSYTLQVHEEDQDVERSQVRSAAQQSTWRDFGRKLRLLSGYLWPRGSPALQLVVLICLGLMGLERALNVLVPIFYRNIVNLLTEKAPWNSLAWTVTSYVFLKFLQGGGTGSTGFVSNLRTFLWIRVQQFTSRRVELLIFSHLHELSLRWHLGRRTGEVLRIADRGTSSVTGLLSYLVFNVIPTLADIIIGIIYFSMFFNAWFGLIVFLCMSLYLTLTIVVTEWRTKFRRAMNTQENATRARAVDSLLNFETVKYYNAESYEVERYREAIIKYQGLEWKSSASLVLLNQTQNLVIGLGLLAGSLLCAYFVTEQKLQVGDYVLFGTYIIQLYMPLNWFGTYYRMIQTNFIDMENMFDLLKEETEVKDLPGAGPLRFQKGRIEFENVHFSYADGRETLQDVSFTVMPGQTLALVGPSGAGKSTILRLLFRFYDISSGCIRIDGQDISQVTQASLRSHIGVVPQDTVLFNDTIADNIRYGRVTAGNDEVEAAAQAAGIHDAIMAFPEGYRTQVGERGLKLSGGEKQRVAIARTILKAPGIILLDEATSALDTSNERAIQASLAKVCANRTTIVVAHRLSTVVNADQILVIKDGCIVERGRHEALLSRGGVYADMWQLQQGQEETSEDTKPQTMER

One may read the inhibition as the relative decrease from the control value, in per cent. With `CC(C)COCC(CN(Cc1ccccc1)c1ccccc1)N1CCCC1` (stereo not drawn), the percent of DMSO control GFP in assay [1] is 93.5% (inactive). The values for the GFP response vs DMSO in assay [2] and in assay [4] were 121% (inactive) and 74.3% (inactive), respectively. The percent response of DMSO control in assay [3] is 104% (inactive). In addition, the GFP response, % of DMSO in assay [5] is 91.9% (inactive). The double positive events in assay [6] came to 61.3%. In addition, the vesicle binding response in [6] was 119% (inactive). Moreover, the inhibition is 1.61% (inactive) in assay [7], -11.8% (inactive) in assay [11] and 8% (inactive) in assay [15]. In addition, the superoxide response (% of plate) in assay [8] was 116% (inactive). In addition, the aptamer binding inhibition in assay [9] is -2% (inactive). Moreover, the response was 8.3% (inactive) in assay [10] and 0.91% (inactive) in [12]. In assay [13], the binding (% of control) is 113% (inactive). Besides, in assay [14], the efflux inhibition (fraction of control) is 0.16 (inactive). The differentiation response in assay [16] is -0.82% (inactive).

Regarding `CC(C)(CO)CNC(=O)CC1C(=O)NCCN1CC(c1ccccc1)c1ccccc1` (stereo not drawn), in [1], the percent of DMSO control GFP was 97.8% (inactive). Also, the GFP response vs DMSO in assay [2] was 106% (inactive); in [4] it was 114% (inactive). The percent response of DMSO control in [3] is 86.3% (inactive). Moreover, the GFP response, % of DMSO in assay [5] is 96% (inactive). The same compound registered a double positive events in assay [6] of 65.3%. Also, the vesicle binding response in assay [6] was 7860% (inactive). The results for the inhibition in assay [7], in assay [11] and in assay [15] were 3.67% (inactive), -0.19% (inactive) and 7% (inactive), respectively. In addition, the superoxide response (% of plate) in assay [8] was 115% (inactive). Moreover, the aptamer binding inhibition in assay [9] is -1% (inactive). The response in assay [10] is -3.26% (inactive); in [12], 0.18% (inactive). In addition, the binding (% of control) in assay [13] was 99.5% (inactive). Also, the efflux inhibition (fraction of control) in assay [14] was 0.05 (inactive). Further, the differentiation response in [16] is -8.8% (inactive).

For `COc1cc2c(cc1OC)C(C)=NC1(CCCCC1)C2`, in assay [1], the percent of DMSO control GFP is 99.2% (inactive). For the same compound, the GFP response vs DMSO in [2] is 98.6% (inactive); in [4] it was 106% (inactive). For the same compound, in assay [3], the percent response of DMSO control was 95.1% (inactive). The GFP response, % of DMSO in assay [5] was 107% (inactive). In [6], this compound returned a double positive events of 62.8%. In assay [6], the vesicle binding response is 215% (inactive). Also, the inhibition in [7] is -29.2% (inactive); in assay [11], 20.9% (inactive); in assay [15], -52% (inactive). The superoxide response (% of plate) in assay [8] is 100% (inactive). Besides, the aptamer binding inhibition in assay [9] is 6% (inactive). The response in [10] was -21.7% (inactive); in assay [12], 8.37% (inactive). For the same compound, in assay [13], the binding (% of control) was 131% (inactive). Also, the efflux inhibition (fraction of control) in [14] is -0.04 (inactive). For the same compound, in assay [16], the differentiation response is -14.8% (inactive).

Regarding `CC(=O)NC(C(=O)NCC(N)=O)C(C)C` (stereo not drawn) (Ac-[ξV]-Gly-NH2), the percent of DMSO control GFP in [1] is 104% (inactive). In addition, the GFP response vs DMSO in assay [2] was 93% (inactive); in assay [4], 95.3% (inactive). The percent response of DMSO control in [3] is 111% (inactive). The GFP response, % of DMSO in assay [5] was 97.3% (inactive). For the same compound, the double positive events in assay [6] amounted to 65.3%. The vesicle binding response in [6] is 195% (inactive). Besides, the inhibition in [7] is -7.72% (inactive); in assay [11] it was -9.46% (inactive); in assay [15], 0% (inactive). The superoxide response (% of plate) in [8] was 93.7% (inactive). Further, in assay [9], the aptamer binding inhibition was -2% (inactive). For the same compound, the response in assay [10] was -7.22% (inactive); in assay [12], 0.49% (inactive). Also, the binding (% of control) in assay [13] was 96.9% (inactive). For the same compound, the efflux inhibition (fraction of control) in assay [14] was -0.2 (inactive). The differentiation response in assay [16] is 13.9% (inactive).
